{
  "source": "PubChem BioAssay (EPA / NIEHS)",
  "note": "Records with an inconclusive call do not appear. Active and inactive are the calls of the source. How the source made its calls: active means hit-call score of the fitted dose curve at least 0.9, where 1 is the maximum; inconclusive means response in the unintended direction; inactive means score below 0.9.",
  "data": [
    {"experiment": "ACEA_ER_80hr: ACEA Biosciences xCELLigence Real-Time Cell Analysis on Estrogen Receptor Agonism for Proliferation (AID 2282667)", "conditions": "T47D proliferation, impedance (xCELLigence), 80 h", "how_it_was_run": "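Impedance readout (RT-CES) of T47D proliferation at 80 h post-dose; gain of signal vs DMSO baseline. Compounds: 8 conc, 1:4 serial, top 100 uM final, ≤0.5% DMSO; biological duplicate.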", "values": [
      {"smiles": "NC(=O)C(F)(F)C(F)(F)F", "AC50": "20.5 µM (active)"},
      {"smiles": "COP(=O)(O)OC", "outcome": "inactive"},
      {"smiles": "O=S(=O)(F)C(F)(F)C(F)(F)C(F)(F)C(F)(F)C(F)(F)C(F)(F)C(F)(F)C(F)(F)F", "outcome": "inactive"},
      {"smiles": "CC(=O)CCc1ccc2c(c1)OCO2", "outcome": "inactive"},
      {"smiles": "O=C(O)CF", "outcome": "inactive"},
      {"smiles": "CNC(=O)Oc1ccc(N(C)C)c(C)c1", "outcome": "inactive"},
      {"smiles": "COC(=O)C(F)(F)C(F)(F)OC(F)(C(F)(F)F)C(F)(F)OC(F)=C(F)F", "note": "(centres undefined)", "outcome": "inactive"},
      {"smiles": "O=C(O)C=CC(F)(C(F)(F)F)C(F)(F)F", "outcome": "inactive"},
      {"smiles": "O=P(OCC(Br)CBr)(OCC(Br)CBr)OCC(Br)CBr", "note": "(centres undefined)", "outcome": "inactive"},
      {"smiles": "CCCCC(CC)COC(=O)c1c(Br)c(Br)c(Br)c(Br)c1C(=O)OCC(CC)CCCC", "note": "(centres undefined)", "outcome": "inactive"},
      {"smiles": "FC(F)(F)c1ccc(Cl)cc1", "outcome": "inactive"},
      {"smiles": "Cc1cc(C)c(C(=O)P(=O)(c2ccccc2)c2ccccc2)c(C)c1", "outcome": "inactive"},
      {"smiles": "c1ccc2c(c1)sc1ccccc12", "outcome": "inactive"},
      {"smiles": "N#Cc1cc([N+](=O)[O-])ccc1N", "outcome": "inactive"},
      {"smiles": "CC1(C)CN=C(NN=C(/C=C/c2ccc(C(F)(F)F)cc2)/C=C/c2ccc(C(F)(F)F)cc2)NC1", "AC50": "0.0563 µM (active)"},
      {"smiles": "N#C/C=C/c1ccccc1", "outcome": "inactive"},
      {"smiles": "C=CC(=O)OCC(CC)(COC(=O)C=C)COC(=O)C=C", "outcome": "inactive"},
      {"smiles": "COC(N)=O", "outcome": "inactive"},
      {"smiles": "O=[N+]([O-])c1cc(Cl)ccc1Cl", "outcome": "inactive"},
      {"smiles": "FC(F)(F)C(F)(C(F)(F)F)C(F)(F)C(F)(F)CC1CO1", "note": "(centres undefined)", "outcome": "inactive"},
      {"smiles": "O=C(CBr)OCc1ccccc1", "outcome": "inactive"},
      {"smiles": "CCOP(=S)(S)OCC", "outcome": "inactive"},
      {"smiles": "Cc1ccc2c(c1N)C(=O)c1ccccc1C2=O", "outcome": "inactive"},
      {"smiles": "CC(=O)c1ccc(-c2ccccc2)cc1", "outcome": "inactive"},
      {"smiles": "CCOP(=S)(OCC)SCS(=O)(=O)CC", "outcome": "inactive"},
      {"smiles": "O=C(O)C(F)(F)OC(F)(F)C(F)(F)OC(F)(F)F", "outcome": "inactive"},
      {"smiles": "CC(C)Nc1ccc(Nc2ccccc2)cc1", "outcome": "inactive"},
      {"smiles": "OCC(F)(F)OC(F)(F)C(F)(F)OC(F)(F)CO", "AC50": "20.2 µM (active)"},
      {"smiles": "CCOP(=S)(OCC)SCn1nnc2ccccc2c1=O", "outcome": "inactive"},
      {"smiles": "OCC(F)(F)OC(F)(F)C(F)(F)OC(F)(F)C(F)(F)OC(F)(F)F", "outcome": "inactive"},
      {"smiles": "O=S(=O)(c1ccc(O)cc1)c1ccc(O)cc1", "AC50": "2.18 µM (active)"},
      {"smiles": "CCOP(=S)(NC(C)C)Oc1ccccc1C(=O)OC(C)C", "note": "(centres undefined)", "outcome": "inactive"},
      {"smiles": "C=C(C)C(=O)OCC1CO1", "note": "(centres undefined)", "outcome": "inactive"},
      {"smiles": "CC(Cl)CN(C)C", "note": "(centres undefined)", "outcome": "inactive"},
      {"smiles": "O=C(O)C(F)(OC(F)(F)C(F)(F)C(F)(F)F)C(F)(F)F", "note": "(centres undefined)", "outcome": "inactive"},
      {"smiles": "CC(O)C(F)(F)C(F)(F)F", "note": "(centres undefined)", "outcome": "inactive"},
      {"smiles": "Clc1ccc(Oc2ccccc2)cc1", "outcome": "inactive"},
      {"smiles": "CC(C)(C)N(NC(=O)c1ccc(Cl)cc1)C(=O)c1ccccc1", "outcome": "inactive"},
      {"smiles": "NNC(N)=S", "outcome": "inactive"}
    ]}
  ]
}
